# In PubChem BioAssay AID1209 (Sanford-Burnham Center for Chemical Genomics, 2008):
# The campaign covered roughly 190,000 compounds. About 810 (0.43%) were called active. Only a selection was taken, and actives are over-represented in it overall. Values without a mark were called inactive. Cut-off read from the data, not from the text of the source: active = inhibition above about 50%; inactive = the rest.
# Target: Mannose-6-phosphate isomerase (Homo sapiens) (UniProt P34949)
# Test: MPI enzyme activity inhibition – biochemical, fluorescence intensity, coupled assay, primary screen (AID 1209);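 note: plate controls were DMSO vehicle for no effect and wells lacking substrate for full effect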
# Settings: purified PMI enzyme, at 20 µM, active compounds read high
# Mannose-6-phosphate isomerase (Homo sapiens), sequence (P34949 whole entry, looked up): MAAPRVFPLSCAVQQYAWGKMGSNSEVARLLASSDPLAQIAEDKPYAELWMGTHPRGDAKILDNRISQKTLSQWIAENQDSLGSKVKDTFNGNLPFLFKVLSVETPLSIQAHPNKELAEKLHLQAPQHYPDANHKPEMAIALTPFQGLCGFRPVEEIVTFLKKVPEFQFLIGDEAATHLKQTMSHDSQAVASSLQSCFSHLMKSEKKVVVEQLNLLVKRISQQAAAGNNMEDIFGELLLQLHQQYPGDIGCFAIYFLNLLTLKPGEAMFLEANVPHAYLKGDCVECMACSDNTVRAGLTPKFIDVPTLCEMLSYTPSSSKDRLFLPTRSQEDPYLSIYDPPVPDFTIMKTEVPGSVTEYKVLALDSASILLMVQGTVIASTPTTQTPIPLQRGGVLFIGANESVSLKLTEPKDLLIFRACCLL
row,Structure (SMILES),inhibition
1,c1ccc(Nc2cccc(Nc3ccccc3)c2)cc1,21%
2,CCC(CC)NC(=O)COC(=O)CCC(=O)c1cccs1,4.9%
3,CN(C)c1ccc(C(=O)OCc2ccccc2)cc1,16%
4,CC[n+]1c(/C=C/C=C/N(C(C)=O)c2ccccc2)sc2cc(OC)ccc21,-17.8%
5,Cc1sc(NC(=O)c2ccccc2)c(C(=O)NCCN(C)C)c1C,-8.6%
6,CCC1=C/C(=C/c2sc3ccccc3[n+]2CC)CC(C)(C)C1,-60.6%
7,O=C(CCNc1ccc(Br)cc1)c1cccc([N+](=O)[O-])c1,36%
8,O=C1COc2ccc(C(=O)c3ccccc3C(=O)O)cc2N1,-8.8%
9,NS(=O)(=O)c1ccc(CCNC(=O)C2CCC(CNS(=O)(=O)c3ccc(Br)s3)CC2)cc1 (centres undefined),4.5%
10,CCOC(=O)c1c(-c2cccs2)csc1N,51% (active)
11,CC(=O)Nc1ccc(/C=N/Nc2nc3ccccc3[nH]2)cc1,20.8%
12,O=C(CN1CCCC1)Nc1ccc(F)cc1,-11.5%
13,COc1ccc(N=Nc2cnc(C)nc2-c2ccccc2)cc1,3.6%
14,Oc1ccc(CNc2ccccc2)c2cccnc12,50.5% (active)
15,CN1CCC(N(C)C(=S)Nc2ccc(SC(F)F)cc2)CC1,-2%
16,Cc1ccc(OCC(=O)Nc2ccc(-c3nc4ncccc4o3)cc2)c(C)c1,97.8% (active)
17,CC(C)(C)C1=CC(=O)C(=O)C(C(C)(C)C)=C1,61.2% (active)
18,O=C(COc1ccccc1)NCC(=O)Nc1ccc(S(=O)(=O)NCc2ccco2)cc1,9.9%
19,CC(C)(CO)NC(=O)CC1C(=O)NCCN1CC(c1ccccc1)c1ccccc1 (centres undefined),-1.4%
20,CCOc1cc(CNc2ccc(N3CCCC3)cc2)cc(Cl)c1OC,83% (active)
21,CCOC(=O)Nc1ccc(OCc2nnc3c4ccccc4c(C)nn23)cc1,3.7%
22,CSc1nc(=NC(C)=O)ss1,54.4% (active)
23,COc1ccc(-c2oc3c(CC=C(C)C)c(O[C@@H]4O[C@H](CO)[C@@H](O)[C@H](O)[C@H]4O)cc(O)c3c(=O)c2O[C@@H]2O[C@@H](C)[C@H](O)[C@@H](O)[C@H]2O)cc1,5.6%
24,Nc1c(C(=O)N2CCOCC2)sc(=S)n1-c1ccccc1,53.3% (active)
25,Cc1ccc(NC(=O)COC(=O)c2ccc3c(c2)C(=O)N(CCc2ccccc2)C3=O)c(C)c1,4.6%

row,Structure (SMILES),inhibition
1,Oc1ccc(-c2csc(-c3ccccc3)n2)cc1O,62.6% (active)
2,N#Cc1c(NCCCO)nc(-c2ccccc2)c2c1CCCC2,13.8%
3,NC(=O)c1cc2cc(Cc3ccccc3Cl)ccc2oc1=O,-1.2%
4,O=C(NN=C1CCCC1)c1sc2ccccc2c1Cl,-19.6%
5,COc1ccc(CC(=O)OCC(=O)Nc2cccnc2Cl)cc1OC,-1.9%
6,Cc1cccc(C=Nc2ccc3c4c(cccc24)CC3)c1O,44.8%
7,Cc1cnccc1CN(C)Cc1cn(C)nc1-c1ccc(Oc2ccccc2)cc1,14.4%
8,CCN1CCN(C(=O)C(C)Nc2cc(Cl)c(OC)cc2OC)CC1 (centres undefined),26.6%
9,Cc1ccc(NC(=O)C2CCN(S(=O)(=O)c3c(C)noc3/C=C/c3ccco3)CC2)nc1,9.1%
10,COc1ccc(Cc2nnc(N)s2)cc1OC,-1.6%
11,CCN1CCCC1CNS(=O)(=O)c1cccc(C(F)(F)F)c1 (centres undefined),-14.5%
12,COc1ccc2c(c1)-c1nc(/N=C/c3ccccc3O)sc1CC2,70% (active)
13,CCN(CC#CCC(O)(c1ccccc1)C1CCCC1)C(C)C (centres undefined),7.4%
14,CC(=O)Nc1nc2c(c3c1c(=O)oc1ccccc13)CCCCC2,-2.8%
15,COc1ccc(NC(=O)CSc2nc3sc(C)c(C)c3c(=O)n2Cc2ccco2)cc1,7.7%
16,Cc1cc(C)c2nc3s/c(=C/c4ccc5c(c4)n(C)c(=O)n5C)c(=O)n3c2c1,37.9%
17,CCc1ccc2c(c1)CCCN2C(=O)c1ccccc1C(=O)O,0.4%
18,O=C(CCN1CCOCC1)c1ccc(Br)cc1,60.4% (active)
19,CCC(=O)OCCNc1cc(Sc2nccn2C)c2nonc2c1[N+](=O)[O-],20.4%
20,CC(C)=CC(=O)OCC(=O)Nc1ccc(Cl)cn1,7%
21,COc1ccc(/C=C(\CC(=O)O)c2nc3ccccc3o2)cc1,-27.3%
22,O=C(N/N=C/C(c1ccccc1)c1ccccc1)c1ccccc1F,-8.5%
23,O=C(OCc1cc2ccccc2[nH]c1=O)C1CCCCC1,-2.3%
24,CC1(C#CC[N+]2(C)CCCCC2)CCC2C(O1)c1ccccc1OC2(C)C (centres undefined),105% (active)
25,COc1ccc(/C=C2\N=C(C)N(c3ccc(C(=O)O)cc3)C2=O)cc1OC,-0.2%

row,Structure (SMILES),inhibition
1,CCCCNc1nc(=S)[nH]c2cc(OC)c(OC)cc12,-4.5%
2,Cc1ccc(N2C(=O)C3Sc4[nH]c(=O)sc4C(c4ccccc4)C3C2=O)cc1 (centres undefined),11.4%
3,CCN(CC)CCOC(=O)c1c(C)oc2ccc(OC)cc12,-3.8%
4,CCc1ccc(NC(=O)c2cc(C)on2)cc1,6.1%
5,COc1ccc(NC(=S)NNC(=O)c2nnn(-c3ccccc3)c2C)cc1,-2%
6,COC(=O)C(N)Cc1ccc(O)cc1 (centres undefined),-4.5%
7,NS(=O)(=O)c1ccc(NC(=O)COC(=O)/C=C/c2ccc([N+](=O)[O-])cc2)cc1,-1.2%
8,CC(=O)Nc1ccc(N(C(=O)Cn2nnc3ccccc32)C(C(=O)NC2CCCC2)c2ccc(O)c(O)c2)cc1 (centres undefined),61.2% (active)
9,CCC(CC)c1nc(C#N)c(NCc2ccccc2)o1,5.4%
10,O=C(Cc1csc(N2CCOCC2)n1)N/N=C/c1ccc(O)c(O)c1O,83.3% (active)
11,NC(=S)Nn1c(CCC(=O)O)ccc1-c1ccccc1,14.4%
12,O=C(N/N=C/c1ccccc1)c1[nH]c2ccc(Br)cc2c1-c1ccccc1,15.4%
13,O=c1c2sc(-c3ccccc3)cc2nc2n1CCC2,-4.9%
14,COc1ccccc1OCC(=O)NNC(=O)c1c(-c2ccccc2Cl)noc1C,-14.6%
15,COc1ccc(-n2ncc3c(=O)n(Cc4c(F)cccc4Cl)cnc32)cc1,1.8%
16,COc1ccc2[nH]c(=O)c(CN(Cc3cccs3)C(=S)Nc3ccccc3)cc2c1,22.8%
17,COc1ccc(Nc2cc(C)nc3ccccc23)cc1,16%
18,Cc1c(C(=O)N2CCN(c3ccc(C(F)(F)F)cn3)CC2)oc2ccccc12,13.3%
19,O=C(Nc1cc(N2CCOCC2)ncn1)c1ccc(F)cc1,5.3%
20,Cn1c(C(C(=O)NCC2CCCO2)N(CCc2ccccc2)C(=O)Cn2nnc3ccccc32)nc2ccccc21 (centres undefined),2.6%
21,COc1ccc(N2C(=O)/C(=C/c3cccs3)NC2=S)cc1,65.2% (active)
22,CC(C)(C)c1ccc(C(=O)NNC(=S)NCC2CCCO2)cc1 (centres undefined),-0.9%
23,Cc1cc(N2CCOCC2)nc2ccc(NC(=S)N3CCN(c4ccccc4)CC3)cc12,22.5%
24,Cc1cc(Cl)ccc1N=C1N=C(N)c2ccccc21,9.1%
25,CN(C)C(=O)N1CCC(C(=O)NCc2ccccc2Cl)CC1,3.2%

row,Structure (SMILES),inhibition
1,CCN(CC)S(=O)(=O)c1ccc(NC(=O)COC(=O)CNS(=O)(=O)/C=C/c2ccccc2)cc1,5.2%
2,N#C/C(=C/c1ccc(CNS(=O)(=O)c2ccccc2)o1)C(=O)NCc1ccccc1,7.8%
3,CC(=O)C1=C(c2ccccc2)NC(=O)NC1c1ccc(O)c(O)c1 (centres undefined),61.3% (active)
4,C/C(O)=c1/ccc2cccc3nc(C)nc1c23,42.6%
5,COc1ccc(CCC(=O)NNC(=S)Nc2cccc(C(C)=O)c2)cc1,1.2%
6,COc1ccc(C)cc1NC(=O)c1nnn(CCc2ccccc2)c1N,8.1%
7,CCOC(=O)c1sc(N)c(C(=O)Nc2ccccc2OC)c1C,60.2% (active)
8,Cc1ccc2c(c1)CCCN2C(=O)c1ccco1,0.8%
9,COc1ccc(C(=O)Nc2ccc(CN3CCCCC3)cc2)cc1,3%
10,Cc1cc([N+](=O)[O-])cnc1Sc1nccn1C,-29.4%
11,Cn1cccc1CC(=O)N/N=C/c1cccc2ccccc12,4.2%
12,COc1ccccc1C(OC(=O)c1cccs1)C(=O)NCc1ccco1 (centres undefined),-1.9%
13,C/C(=C\C(=O)c1cccnc1)Nc1ccc(C(=O)O)cc1,81% (active)
14,CCOC(=O)c1sc(=S)n(-c2ccccc2)c1N,-2.1%
15,CCOc1ccc(C(=O)Nc2ccc(N3CCCC3)cc2)cc1,-29%
16,O=C(O)CCC(=O)N1CCN(c2ccc(C(=O)c3ccc(F)cc3)cc2)CC1,2.5%
17,CN(Cc1ccccc1)C(=S)Nc1cccnc1,0.8%
18,c1cc2nnnn2nc1N1CCCCC1,-6.5%
19,COc1ccc(C2CC2/C(C)=N/OC(=O)C2CC2)cc1 (centres undefined),2.2%
20,CCCCNC(c1ccccc1)c1ccncc1 (centres undefined),6.1%
21,COc1cc(/C=N/N=C(/C(=O)c2ccccc2)c2ccccc2)cc(OC)c1O,22%
22,Cn1c(C(C#N)C(=O)Cc2cccc3ccccc23)nc2ccccc21 (centres undefined),-7.2%
23,CCCC(=O)N1c2ccccc2C(=C2SC(C(=O)OC)=C(C(=O)OC)S2)C(=S)C1(C)C,62.1% (active)
24,CC(C)(C)C1=Nn2c(nnc2-c2n[nH]c3c2CCC3)SC1,75.8% (active)
